Reference: PubChem BioAssay AID720509 (The Scripps Research Institute Molecular Screening Center, 2013)
Hit rate of the full screen: of about 370,000 compounds, about 760 (0.21%) were called active. The full list was thinned out, with actives kept by preference. Values without a mark were called inactive.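 Rule for the calls: active = inhibition above a per-campaign cutoff: mean of compounds within control limits plus 3 SD (cut at about 15% in these data); inactive = the rest.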

target: Fibrinogen beta chain (Homo sapiens) (UniProt P02675); assay: inhibitors of Tn6 peptide binding to fibrin DD(E), primary screen, biochemical, fluorescence polarization, human fibrin, Tn6 probe (AID 720509); conditions: Fibrin DD(E) TRITC-Tn6 fluorescence polarization displacement; at 8.3 µM; stronger effect = higher value;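 note: 0% = median of all compound wells on the plate and 100% = blocking peptide control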
Sequence (P02675 whole entry, looked up): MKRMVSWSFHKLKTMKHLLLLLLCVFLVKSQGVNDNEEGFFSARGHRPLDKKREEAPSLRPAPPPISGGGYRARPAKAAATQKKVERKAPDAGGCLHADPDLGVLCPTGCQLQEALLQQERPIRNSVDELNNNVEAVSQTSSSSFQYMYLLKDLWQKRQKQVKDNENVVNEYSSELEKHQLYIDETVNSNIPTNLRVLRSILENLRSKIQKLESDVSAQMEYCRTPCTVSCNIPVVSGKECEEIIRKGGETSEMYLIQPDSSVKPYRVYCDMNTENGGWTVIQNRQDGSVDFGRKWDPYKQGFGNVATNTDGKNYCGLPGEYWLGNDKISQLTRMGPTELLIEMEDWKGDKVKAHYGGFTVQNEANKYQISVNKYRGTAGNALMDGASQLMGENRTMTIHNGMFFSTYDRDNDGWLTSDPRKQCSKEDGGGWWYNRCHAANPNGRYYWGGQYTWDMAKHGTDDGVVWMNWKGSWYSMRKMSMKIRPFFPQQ

Row | Compound | inhibition
1 | COCC(C)n1c(C)cc(C(=O)COc2ccc(C)nc2[N+](=O)[O-])c1C (centres undefined) | 2.28%
2 | C=CCNC(=S)N1CCN(CCN=Cc2c(C)[nH]n(-c3ccc([N+](=O)[O-])cc3)c2=O)CC1 | -4.37%
3 | COc1cc2c(cc1OC)C(C(=O)Nc1cc(C)c(OC)c(C)c1)CC(=O)N2 (centres undefined) | 10.8%
4 | O=S(=O)(Nc1ccc(-n2cnnn2)cc1)c1ccc(Cl)cc1 | -1.46%
5 | Cc1ccc(S(=O)(=O)NCC(=O)NNC(=O)c2ccc(Br)cc2)cc1C | 0.07%
6 | C[C@@H]1CN([C@H](C)CO)C(=O)CCCn2cc(nn2)CO[C@H]1CN(C)S(=O)(=O)c1ccc(Oc2ccccc2)nc1 | -1.11%
7 | Cc1cc2cc(CNC(=O)c3ccc(S(=O)(=O)N4CCOCC4)cc3)ccc2[nH]1 | 16% (active)
8 | CC(C)CCNC(=O)CC1C(=O)N(Cc2ccccc2)C(C)c2nc3ccccc3n21 (centres undefined) | 5.33%
9 | O=C(NCC1CCCO1)c1ccccc1-c1nc(-c2ccccc2Cl)no1 (centres undefined) | 8.29%
10 | CCC1C(=O)NCCN1C(=O)c1ccc2nc(Cc3ccc(OC)cc3)oc2c1 (centres undefined) | 15.8% (active)
11 | CC(=O)c1ccc(OCCCC(=O)Nc2ccc(C)c(S(=O)(=O)N3CCOCC3)c2)cc1 | 6.11%
12 | Cc1nc(-c2ccc(F)cc2)c(CC(=O)N2CCN(S(=O)(=O)c3ccc(F)cc3)CC2)s1 | -5.03%
13 | CN(CC(=O)Nc1ccccc1Cl)C(=O)c1ccccc1SCC(=O)N1CCCC1 | -6.29%
14 | O=C(COC(=O)c1ccc(F)cc1F)Nc1ncccn1 | 2.94%
15 | CCOc1ccc(C(=O)Nc2cc(Cl)ccc2-n2cncn2)cc1OC | 2.72%
16 | CC(CNS(=O)(=O)c1ccc(Br)cc1)CN(C)C (centres undefined) | -0.63%
17 | O=C1CCc2cc(S(=O)(=O)N3CCC(C(=O)NCc4ccccc4Cl)CC3)ccc2N1 | -0.95%
18 | Cc1cc([N+](=O)[O-])nn1Cc1ccc(F)cc1 | -0.46%
19 | Cc1cc(NC(=O)CCC(=O)N(Cc2ccccc2)C(C(=O)NC2CCCC2)c2ccc(C)o2)no1 (centres undefined) | -2.98%
20 | Cc1ccc(-c2nc(C)sc2CC(=O)O)cc1 | 16.2% (active)
21 | N#Cc1ccc(COC(=O)Cn2nnc(-c3ccccc3)n2)cc1 | 0.38%
22 | N#Cc1ccc(S(=O)(=O)NCC(=O)OCC(=O)NCCc2ccccc2)cc1 | -8.48%
23 | COc1ccc2c(c1)CC[C@@H]1[C@@H]2CC[C@]2(C)C(=O)CC[C@@H]12 | 5.66%

Row | Compound | inhibition
24 | COc1ccc(N(CC(=O)NC2CCCCC2)S(=O)(=O)c2c(C)[nH]c(=O)[nH]c2=O)cc1 | 6%
25 | CC(C)Cc1ccc(S(=O)(=O)N2CCN(C(=O)c3ccco3)CC2)cc1 | 0.21%
26 | Cc1nnc2n1N=C(c1ccc3c(c1)NC(=O)CO3)CS2 | 0.86%
27 | Cc1cc(C)c2nc(NC(=O)C3CCCO3)sc2c1 (centres undefined) | 15.3% (active)
28 | CCc1ccc(NC(=O)CN2CCC(C(=O)c3ccc(OC)cc3)CC2)cc1 | 3.02%
29 | Cc1cc(C)c2nc(N3CCC(C(=O)NCCN4CCOCC4)CC3)sc2c1 | -1.61%
30 | CC(=O)N/C(=C\c1ccc(F)cc1)C(=O)NC(Cc1ccccc1)C(=O)O (centres undefined) | 2.99%
31 | O=C(OCc1cc(=O)n2ccsc2n1)C1(c2ccc(Cl)cc2)CC1 | 4.84%
32 | O=C(Nc1nsc(-c2ccccc2)n1)c1ccncc1 | 1.55%
33 | O=C(NCc1ccccc1Cl)C1CCN(c2ncnc3c2nc2n3CCCCC2)CC1 | -4.73%
34 | Cc1ccc(C)c(C(C)NC(=O)C2CCCO2)c1 (centres undefined) | 0.84%
35 | COc1ccc2c(c1)c1ncn(Cc3ccccn3)c(=O)c1n2C | -7.12%
36 | O=C(NCCCn1ccnc1)C1CCCN(S(=O)(=O)c2cc(Cl)ccc2Cl)C1 (centres undefined) | 1.05%
37 | N#CC(=C1SC=CS1)c1nc(-c2ccccc2)cs1 | 4.25%
38 | Cc1ccc(OCCNC(=O)c2cccc(S(=O)(=O)N3CCN(Cc4ccccc4)CC3)c2)cc1 | 4.41%
39 | O=C(NCc1ccccc1)c1cccc(NC(=O)C2CCCCC2)c1 | 3.16%
40 | O=C(CN1CCc2ccccc2C1)Nc1cccc(S(=O)(=O)N2CCOCC2)c1 | 4.91%
41 | COc1cc(NC(=S)NNC(=O)CC(C)C)c(OC)cc1Cl | 9.57%
42 | Cc1ccc(-c2nc(C)sc2CC(=O)OCC(=O)Nc2c(F)cccc2F)cc1 | 4.3%
43 | O=C(CN1C(=O)NC2(CCCCCC2)C1=O)NCc1cccs1 | -0.57%
44 | Cc1nn(C)cc1N1C(=O)c2cccc3c(N)ccc(c23)C1=O | 19.6% (active)
45 | Cc1ccc(Nc2nc(CSc3nnc(-c4ccncc4)n3-c3ccccc3C)cs2)cc1 | -3.59%
46 | Cn1c(SCC(=O)NC2CCCCC2)nnc1-c1ccc(N)cc1 | 1.64%

Row | Compound | inhibition
47 | O=C(CSCc1ccc([N+](=O)[O-])cc1)NCCSCc1ccccc1 | 2.74%
48 | CC[C@@H]1CC2=C(C(=O)OC(C)(C)O2)[C@@H](CC)O1 | -4.34%
49 | O=C(Nc1ccc(Cl)cc1)Nc1ccc(Oc2cccnc2)nc1 | -12.2%
50 | Cc1noc(C)c1CSCC(=O)Nc1ccc(Br)cc1Cl | -5.8%
51 | COc1ccc(NC(=S)N2N=CCC2c2ccccc2)cc1 (centres undefined) | 4.08%
52 | O=C(Nc1ccc2cn[nH]c2c1)c1ccc(S(=O)(=O)N2CCOCC2)cc1 | 3.58%
53 | O=C(NC1CCc2ccccc21)C12CN(Cc3ccccc3)CC1C(c1cccc([N+](=O)[O-])c1)=NO2 (centres undefined) | 1.76%
54 | Cn1ccc(=Nc2ccc(NC(=O)c3ccc(N=c4ccn(C)c5ccc([N+](=O)[O-])cc45)cc3)cc2)cc1 | -6.27%
55 | CC(=O)OC(C)C[N+](C)(C)C (centres undefined) | 3.71%
56 | CCc1cccc(CC)c1NC(=O)COc1ccccc1C(=O)c1cc(C#N)c(=O)n(C2CCCCC2)c1 | -4.12%
57 | COC(C/C=C/C(=O)[C@@H](C)OCc1ccccc1)OC | 5.15%
58 | CCCCNC(=O)c1ccccc1NC(=O)c1ccccc1N(C)S(C)(=O)=O | 2.47%
59 | COc1ccc(NC(=O)c2cc([N+](=O)[O-])ccc2NC(=O)CNC2CCCCC2C)c(OC)c1 (centres undefined) | -3.72%
60 | CC(C)CN1CC(C)C(=O)N(c2ccccc2)C1=S (centres undefined) | 11.7%
61 | O=C(c1ccc(F)cc1)c1cn(Cc2ccc(F)cc2)c2cc3c(cc2c1=O)OCCO3 | -1.55%
62 | COc1c(C)cc(C(O)c2ncc(-c3cccc(C(F)(F)F)c3)[nH]2)cc1C (centres undefined) | 8.36%
63 | CC1(C)C(C=C(Cl)Cl)C1C(=O)NC(O)C(=O)c1ccccc1 (centres undefined) | 14.5%
64 | COc1ccc(S(=O)(=O)NC2(C(F)(F)F)N=C3SCCN3C2=O)cc1 (centres undefined) | 3.58%
65 | Cc1nnsc1C(=O)NCc1c(F)cccc1Cl | 2.62%
66 | Cc1cccc(NS(=O)(=O)c2cc(Cl)ccc2Cl)n1 | 1.49%
67 | CCc1nc2ccccc2c(C(=O)OC2CCCCC2=O)c1C (centres undefined) | -0.37%
68 | COc1ccc(CCNC(=O)C(=O)NCC2CCCN2S(=O)(=O)c2cccs2)cc1OC (centres undefined) | -8.21%
69 | Cc1ccc(CNC(=O)Cc2cn(C)c3ccccc23)cc1 | -3.12%

Row | Compound | inhibition
70 | COC(=O)C1=C(C)NC(=S)NC1c1ccc(OC)cc1 (centres undefined) | 0.81%
71 | CC(C)CSc1nnc(-c2cccnc2)n1Cc1ccccc1 | -2.2%
72 | CN(Cc1ccccc1)C(=O)CCC1CCN(C(=O)c2ccco2)CC1 | -1.06%
73 | CCc1ccccc1NC(=S)Nc1cc(OC)c(NC(=O)C(C)C)cc1OC | 52.5% (active)
74 | COc1ccc(CNc2c(CO)cnc3c2cnn3C)cc1 | -2.59%
75 | COc1ccc(-n2cnnc2SCC(=O)Nc2cccc(S(N)(=O)=O)c2)cc1 | 11.3%
76 | COc1ccc(C(=O)C2CCCN(S(=O)(=O)c3cccc(C)c3)C2)c(C)c1 (centres undefined) | -7.45%
77 | COc1ccc(-c2c(-c3cc(OC)cc(OC)c3)n(C)c3ccc(-c4ccn[nH]4)cc23)cc1 | 7.03%
78 | CCOc1cccc(-c2nnc(SCC(=O)NC3CC3)n2C)c1 | 6.34%
79 | O=C(NNc1cc(Cl)cc(Cl)c1)c1c(F)cccc1Cl | 1.43%
80 | CCc1nc2c(OCc3ccc(C(F)(F)F)cc3)cccn2c1N(C)C(=O)CC(C)C | 3.22%
81 | CCOCC(=O)NCc1ccc2c(c1)cc(C)n2C | 22.7% (active)
82 | CCCN(CC(=O)Nc1ccc(OC)c(OC)c1)CC(=O)Nc1ccc(F)c(F)c1F | 7.52%
83 | O=S(=O)(NCc1ccccc1Cl)c1cnc[nH]1 | -4.95%
84 | C[C@@H]1ON(C)[C@H]2C[C@H]3c4cc(N5CCN(C)CC5)ccc4CCN3C(=O)[C@@H]12 | -3.94%
85 | COc1ccc(S(=O)(=O)NC(CC(=O)NCc2ccccc2OC)c2ccco2)cc1 (centres undefined) | 2.08%
86 | CCCCNC(=O)OC1CC2CC1[C@H]1CCCCN1C2=O (some centres undefined) | -8.63%
87 | Cc1ccc(C(=O)Cc2nnc(C)s2)cc1 | -0.99%
88 | CCCNC(=O)c1cc(C2CCCN(C(=O)c3ccc4c(c3)CCO4)C2)on1 (centres undefined) | 2.19%
89 | COC(=O)C1CN(Cc2cn(Cc3ccc(F)cc3)nn2)CCS(=O)(=O)N1Cc1ccc(Cl)cc1 (centres undefined) | 10.6%
